Experiment [1] can be described thus: qHTS assay to identify aromatase inhibitors - cell viability counter screen (AID 743084).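 Note: cells stimulated with testosterone during compound exposure; nearly all actives have a fitted effect of over 55% in size.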 In general terms: qHTS replaces the single test concentration by a dilution series.
Experiment [2] has as its target Aryl hydrocarbon receptor (Homo sapiens) (UniProt P35869). The experiment in a line: qHTS assay to identify small molecule that activate the aryl hydrocarbon receptor (AhR) signaling pathway (AID 743085).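 For activation: HG2L7.5c1 human HepG2 liver cells with stably integrated DRE-driven firefly reporter; series mostly up to about 70 µM.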 Note: nearly all actives have a fitted effect of over 15% in size. Note: potency is the fitted concentration of half-maximal effect. The essentials:
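HepG2 cells (HG2L7.5c1) stably carrying a firefly luciferase reporter driven by 20 dioxin responsive elements were exposed to compound for 24 h at 37C after a 5 h settling period; luminescence rise (ONE-Glo) indicated activation.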

Experiment [3] is described as follows: qHTS assay to identify small molecule that activate the aryl hydrocarbon receptor (AhR) signaling pathway - cell viability counter screen (AID 743086).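 Note: HepG2 liver cells carrying the AhR DRE luciferase reporter; series mostly up to about 70 µM; nearly all actives have a fitted effect of over 45% in size.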 The gist of the method: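 HepG2-AhR-luc (HG2L7.5c1) cells, 4000/well, were preincubated 5 h at 37C, exposed to compound in qHTS format for 24 hr at 37C, then given CellTiter-Fluor for 30 min; viability was read as fluorescence in the reporter wells.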

Experiment [4] concerns the target Peroxisome proliferator-activated receptor gamma (Homo sapiens) (UniProt P37231). The experiment in a line: qHTS assay to identify small molecule agonists of the peroxisome proliferator-activated receptor gamma (PPARg) signaling pathway (AID 743094; active = well fitted activation curve with a large enough effect in the signal ratio in the repeat runs, not every such curve was filed as active; the % refers to the signal ratio). The gist of the method:
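Following 5 h plating at 37C, PPARg-bla HEK293H cells receive compound or DMSO for 17 h; fluorescence intensity is recorded after LiveBLAzer B/G loading for 1 h at room temperature.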

The target is the same in experiment [5]. As to the kind of experiment: qHTS assay to identify small molecule antagonists of the peroxisome proliferator-activated receptor gamma (PPARg) signaling pathway (AID 743191; calls by dose curve; note: series mostly up to about 63 µM; nearly all actives have a fitted effect of over 30% in size). The gist of the method: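 GeneBLAzer PPARg UAS-bla HEK293H cells carrying a UAS-driven beta-lactamase reporter were plated at 3000 cells/well, preincubated 5 h at 37C, then given compound for 17 h at 37C; LiveBLAzer B/G FRET substrate was read after 1 h at room temperature.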

Experiment [6] is described as follows: qHTS assay to identify small molecule antagonists of the peroxisome proliferator-activated receptor gamma (PPARg) signaling pathway - cell viability counter screen (AID 743194). Note: nearly all actives have a fitted effect of over 55% in size. The gist of the method: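 PPARg-UAS-bla HEK293H cells were plated, rested 5 h at 37 C, then treated with compounds plus rosiglitazone (50 nM final) for 17 h at 37 C; viability was then read by CellTiter-Glo luminescence after 30 min at room temperature.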

A short description of experiment [7]: qHTS assay for small molecule agonists of the antioxidant response element (ARE) signaling pathway (AID 743202; active = well fitted activation curve with a large enough effect in the signal ratio in the repeat runs, not every such curve was filed as active; the % refers to the signal ratio; note: potency is the fitted concentration of half-maximal effect). The essentials: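 Compounds delivered in DMSO to ARE-bla HepG2 cells (2,000 cells/well, pre-incubated 5 h) and left 16 h at 37 C. LiveBLAzer B/G FRET substrate then added for 2 h at RT before fluorescence reading.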
The nature of experiment [8]: qHTS assay for small molecule agonists of the antioxidant response element (ARE) signaling pathway - cell viability counter screen (AID 743203; calls by dose curve; note: nearly all actives have a fitted effect of over 55% in size). The essentials: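 Compounds in DMSO were pinned onto ARE-bla HepG2 cells plated 5 hrs earlier at 2,000 cells/well. Sixteen hours later at 37C/5% CO2, CellTiter-Glo was added and luminescence measured after 30 min at room temperature.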

A short description of experiment [9]: qHTS assay for small molecule activators of the heat shock response signaling pathway - cell viability counter screen (AID 743209). Note: nearly all actives have a fitted effect of over 50% in size. The essentials:
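Counter screen for cytotoxicity in HeLa HSE-bla reporter cells. Treatment was 5 h at 37 C; viability was detected by luminescent ATP assay (CellTiter-Glo) in the same wells as the beta-lactamase read.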

Experiment [10] is described as follows: qHTS assay for small molecule activators of the heat shock response signaling pathway (AID 743210; active = well fitted activation curve with a large enough effect in the signal ratio in the repeat runs, with a control signal flat, not every such curve was filed as active; the % refers to the signal ratio;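 note: HeLa cells with beta-lactamase reporter driven by heat shock elements; series mostly up to about 63 µM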). The gist of the method:
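Reporter gene assay: HeLa cells stably bearing an HSE-bla construct, compound treatment 5 h at 37 C, LiveBLAzer substrate 2.5 h at RT, fluorescence intensity.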

For experiment [11], the target named is Peroxisome proliferator-activated receptor delta (Homo sapiens) (UniProt Q03181). The experiment in a line: qHTS assay to identify small molecule agonists of the peroxisome proliferator-activated receptor delta (PPARd) signaling pathway (AID 743212; calls by dose curve). The gist of the method:
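A PPARd-bla HEK293H line with beta-lactamase under an Upstream Activator Sequence is treated with compounds at 37 C. Substrate loading for 2 h at room temperature precedes the fluorescence measurement.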

The nature of experiment [12]: qHTS assay to identify small molecule antagonists of the peroxisome proliferator-activated receptor delta (PPARd) signaling pathway - cell viability counter screen (AID 743213). Note: nearly all actives have a fitted effect of over 50% in size. The essentials:
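Luminescence from CellTiter-Glo, added after the bla read and incubated 30 min at room temperature, gives viability of HEK293H PPARd-bla cells exposed to compounds for 17 h at 37 C with 300 nM L165041.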

For experiment [13], the target named is Peroxisome proliferator-activated receptor delta (Homo sapiens) (UniProt Q03181). As to the kind of experiment: qHTS assay to identify small molecule antagonists of the peroxisome proliferator-activated receptor delta (PPARd) signaling pathway (AID 743215; active = well fitted inhibition curve with a large enough effect in the signal ratio in the repeat runs, not every such curve was filed as active; the % refers to the signal ratio;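 note: cells stimulated with agonist L165041 at 300 nM final during compound exposure; series mostly up to about 62 µM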). The essentials: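 With L165041 present at 300 nM final, compounds were incubated 17 h at 37 C on PPARd UAS-bla HEK293H cells. A FRET-based beta-lactamase substrate was then applied for 2 h at room temperature and fluorescence intensity recorded.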

Experiment [14] is described as follows: qHTS assay to identify small molecule agonists of the farnesoid-X-receptor (FXR) signaling pathway - cell viability counter screen (AID 743218). Note: nearly all actives have a fitted effect of over 45% in size. The gist of the method: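 After 16 h at 37 C with test compounds, FXR-bla HEK 293T cells were given LiveBLAzer B/G substrate for 2 h at RT and then CellTiter-Glo; luminescence was taken after 30 min.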
Experiment [15] is described as follows: qHTS assay to identify small molecule antagonists of the farnesoid-X-receptor (FXR) signaling pathway - cell viability counter screen (AID 743221; active = well fitted cell-killing curve with a large enough effect in the repeat runs, not every such curve was filed as active; note: nearly all actives have a fitted effect of over 50% in size). The essentials: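 FXR-UAS-bla HEK 293T cells were treated with test compounds plus chenodeoxycholic acid (50 uM final) for 16 h at 37 C. Cell viability in the same wells was then read as CellTiter-Glo luminescence after 30 min at room temperature.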

In experiment [16] the target is Vitamin D3 receptor (Homo sapiens) (UniProt P11473). As to the kind of experiment: qHTS assay to identify small molecule antagonists of the vitamin D receptor (VDR) signaling pathway (AID 743223; active = well fitted inhibition curve with a large enough effect in the signal ratio in the repeat runs, not every such curve was filed as active; the % refers to the signal ratio). The gist of the method:
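VDR-bla cells were plated, incubated 4 h at 37C, then given compound and 1alpha,25-dihydroxyvitamin D3 (3 nM final). After 16 h at 37C, LiveBLAzer B/G FRET substrate was added for 2 h at room temperature and fluorescence read.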

Experiment [17] in a line: qHTS assay to identify small molecule agonists of the peroxisome proliferator-activated receptor delta (PPARd) signaling pathway - cell viability counter screen (AID 743211). Note: nearly all actives have a fitted effect of over 55% in size. The essentials:
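PPARd-bla HEK293H cells (UAS-beta-lactamase reporter) were treated with compounds for 17 h at 37 C. Viability was then read in the same wells by CellTiter-Glo luminescence after 30 min at room temperature.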

Experiment [18] concerns the target Vitamin D3 receptor (Homo sapiens) (UniProt P11473). As to the kind of experiment: qHTS assay to identify small molecule agonists of the vitamin D receptor (VDR) signaling pathway (AID 743222; calls by dose curve). The essentials:
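VDR-bla cells were seeded, left 4 h, treated with compounds in DMSO for 16 h, incubated 2 h at RT with B/G FRET substrate, and read for fluorescence.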

Experiment [19] addresses Bile acid receptor (Homo sapiens) (UniProt Q96RI1). As to the kind of experiment: qHTS assay to identify small molecule antagonists of the farnesoid-X-receptor (FXR) signaling pathway (AID 743217; active = well fitted inhibition curve with a large enough effect in the signal ratio in the repeat runs, not every such curve was filed as active; the % refers to the signal ratio). The gist of the method: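 In this cell-based antagonist screen, inhibition of CDCA-driven (50 uM final) UAS-beta-lactamase expression in HEK 293T cells was measured by FRET fluorescence following 16 h compound exposure at 37 °C.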

Experiment [20] has the same target. As to the kind of experiment: qHTS assay to identify small molecule agonists of the farnesoid-X-receptor (FXR) signaling pathway (AID 743220; active = well fitted activation curve with a large enough effect in the signal ratio in the repeat runs, not every such curve was filed as active; the % refers to the signal ratio). The essentials:
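Beta-lactamase reporter under UAS control in GeneBLAzer FXR HEK 293T cells (5000/well) measured with LiveBLAzer FRET substrate after 2 h at room temperature. Compound exposure lasted 16 h at 37C.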

Records with an inconclusive call do not appear. A number with no mark means an inactive call. The source made the active and inactive calls. Unless noted, calls come from the whole dose curve; as a rule, active = well fitted curve in the direction sought with a large enough effect in the repeat runs; inconclusive = weak or mixed curves; inactive = no such curve, though single readings can be large; an effect the other way counts as inactive or inconclusive.
% is set by controls: 0 for no effect and ±100 for the full control effect.

Sequence of Vitamin D3 receptor (Homo sapiens) (P11473 whole entry, looked up): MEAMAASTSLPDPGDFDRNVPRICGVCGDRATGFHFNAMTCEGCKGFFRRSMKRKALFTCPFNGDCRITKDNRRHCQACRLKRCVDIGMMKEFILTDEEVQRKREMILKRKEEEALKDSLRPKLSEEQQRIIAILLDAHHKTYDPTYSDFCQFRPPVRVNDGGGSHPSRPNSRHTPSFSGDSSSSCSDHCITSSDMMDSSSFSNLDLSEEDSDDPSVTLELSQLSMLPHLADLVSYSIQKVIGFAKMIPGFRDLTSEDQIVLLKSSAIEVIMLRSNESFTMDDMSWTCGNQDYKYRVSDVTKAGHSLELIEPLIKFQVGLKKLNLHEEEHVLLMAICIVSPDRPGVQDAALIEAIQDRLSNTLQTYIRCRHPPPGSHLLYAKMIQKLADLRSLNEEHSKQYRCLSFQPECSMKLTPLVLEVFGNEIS
Sequence of Peroxisome proliferator-activated receptor delta (Homo sapiens) (Q03181 whole entry, looked up): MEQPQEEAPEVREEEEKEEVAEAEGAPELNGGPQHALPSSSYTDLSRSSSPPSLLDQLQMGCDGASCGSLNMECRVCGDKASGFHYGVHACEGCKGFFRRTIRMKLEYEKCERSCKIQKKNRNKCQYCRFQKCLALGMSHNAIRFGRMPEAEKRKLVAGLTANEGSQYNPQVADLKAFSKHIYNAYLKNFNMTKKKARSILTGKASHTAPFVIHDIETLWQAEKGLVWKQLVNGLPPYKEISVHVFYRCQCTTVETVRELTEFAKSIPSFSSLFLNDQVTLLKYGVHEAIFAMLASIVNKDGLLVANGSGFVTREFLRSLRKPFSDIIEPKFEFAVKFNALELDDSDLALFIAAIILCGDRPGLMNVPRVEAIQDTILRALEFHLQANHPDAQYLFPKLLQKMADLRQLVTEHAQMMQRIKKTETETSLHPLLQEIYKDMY
Sequence of Bile acid receptor (Homo sapiens) (Q96RI1 whole entry, looked up): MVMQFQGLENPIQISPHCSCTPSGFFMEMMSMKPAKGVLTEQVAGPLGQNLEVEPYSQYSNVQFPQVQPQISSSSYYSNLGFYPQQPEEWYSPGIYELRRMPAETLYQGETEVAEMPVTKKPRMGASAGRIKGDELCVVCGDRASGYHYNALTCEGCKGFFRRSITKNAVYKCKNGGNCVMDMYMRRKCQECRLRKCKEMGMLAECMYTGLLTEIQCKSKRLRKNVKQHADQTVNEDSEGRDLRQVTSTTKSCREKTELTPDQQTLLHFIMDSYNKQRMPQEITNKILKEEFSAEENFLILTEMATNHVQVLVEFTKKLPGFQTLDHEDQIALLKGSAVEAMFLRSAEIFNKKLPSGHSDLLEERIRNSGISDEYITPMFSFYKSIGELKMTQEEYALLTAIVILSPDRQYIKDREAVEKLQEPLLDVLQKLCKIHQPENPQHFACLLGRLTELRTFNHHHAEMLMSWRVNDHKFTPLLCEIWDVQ
Sequence of Aryl hydrocarbon receptor (Homo sapiens) (P35869 whole entry, looked up): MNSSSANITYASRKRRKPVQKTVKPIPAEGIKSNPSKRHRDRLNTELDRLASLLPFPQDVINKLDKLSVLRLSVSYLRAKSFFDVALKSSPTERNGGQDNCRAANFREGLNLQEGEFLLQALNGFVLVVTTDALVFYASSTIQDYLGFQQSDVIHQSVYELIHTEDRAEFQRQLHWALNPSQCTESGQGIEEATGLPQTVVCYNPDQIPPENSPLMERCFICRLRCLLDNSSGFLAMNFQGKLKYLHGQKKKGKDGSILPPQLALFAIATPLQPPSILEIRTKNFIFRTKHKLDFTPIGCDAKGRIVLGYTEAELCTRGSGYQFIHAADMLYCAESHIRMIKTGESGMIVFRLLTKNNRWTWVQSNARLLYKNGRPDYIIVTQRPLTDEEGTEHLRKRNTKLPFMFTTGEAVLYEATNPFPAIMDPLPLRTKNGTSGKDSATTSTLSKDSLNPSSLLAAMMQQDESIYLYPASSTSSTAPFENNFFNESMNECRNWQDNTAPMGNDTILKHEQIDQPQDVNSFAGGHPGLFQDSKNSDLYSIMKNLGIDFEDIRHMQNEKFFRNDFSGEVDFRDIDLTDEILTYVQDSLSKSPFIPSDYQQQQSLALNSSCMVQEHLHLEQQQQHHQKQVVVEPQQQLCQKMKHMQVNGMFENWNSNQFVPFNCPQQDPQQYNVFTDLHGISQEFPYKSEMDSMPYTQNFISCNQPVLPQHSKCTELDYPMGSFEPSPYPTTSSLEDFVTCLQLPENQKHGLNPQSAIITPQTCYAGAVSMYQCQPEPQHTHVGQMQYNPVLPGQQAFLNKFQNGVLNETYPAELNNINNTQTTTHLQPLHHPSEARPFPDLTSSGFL
Sequence of Peroxisome proliferator-activated receptor gamma (Homo sapiens) (P37231 whole entry, looked up): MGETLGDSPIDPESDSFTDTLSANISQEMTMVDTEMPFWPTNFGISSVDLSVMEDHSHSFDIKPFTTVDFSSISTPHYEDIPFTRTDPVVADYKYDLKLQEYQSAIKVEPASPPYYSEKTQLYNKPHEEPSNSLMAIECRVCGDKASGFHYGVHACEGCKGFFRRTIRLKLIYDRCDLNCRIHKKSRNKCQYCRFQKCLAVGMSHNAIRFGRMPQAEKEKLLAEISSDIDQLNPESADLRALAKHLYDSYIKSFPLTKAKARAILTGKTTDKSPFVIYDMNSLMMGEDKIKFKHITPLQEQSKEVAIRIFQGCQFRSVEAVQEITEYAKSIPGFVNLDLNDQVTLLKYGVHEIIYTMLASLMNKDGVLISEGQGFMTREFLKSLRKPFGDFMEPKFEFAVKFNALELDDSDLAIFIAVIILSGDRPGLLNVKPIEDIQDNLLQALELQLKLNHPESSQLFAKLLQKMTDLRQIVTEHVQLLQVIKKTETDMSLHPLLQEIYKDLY

Take `C[Si](C)(C)O[Si](C)(C)O[Si](C)(C)C`: the Potency result in experiment [1], in [2], in [3], in experiment [4], in experiment [5] and in experiment [6] was “inactive” each time. Also, the Potency entry in [7], in [8], in experiment [11], in [12], in [14] and in experiment [15] was “inactive” in each case. In addition, the result in experiment [9], in experiment [10], in experiment [13] and in experiment [16] was inactive.
Take `O=Cc1ccc([N+](=O)[O-])cc1`: the Potency entry in experiment [1], in [2], in [3], in experiment [4], in experiment [5] and in experiment [6] was “inactive” each time. Further, the Potency result in experiment [7], in [8], in [17], in experiment [11], in [12] and in experiment [14] was “inactive” each time. In addition, in experiment [15], the Potency result is “inactive”. Moreover, the outcome in experiment [9], in experiment [10], in experiment [13], in [18] and in experiment [16] was inactive.
For the compound `COc1ccc(C(=O)c2ccc(C)cc2)c(O)c1`, the Potency result in experiment [1], in [3], in [4], in experiment [5], in [6] and in experiment [8] was “inactive” throughout. Besides, the Potency result in [17], in experiment [11] and in [15] was “inactive” in each case. In addition, the Potency in [2] is 9.44 µM (active). Moreover, the compound was classed as inactive in experiment [9], in experiment [10], in [13] and in [16].
`CCc1ccc(C(=O)C(C)CN2CCCCC2)cc1` (stereo not drawn): the Potency result in experiment [1], in [2], in experiment [3], in experiment [4], in experiment [5] and in experiment [6] was “inactive” throughout. For the same compound, the Potency entry in experiment [8], in experiment [17], in experiment [12] and in experiment [15] was “inactive” in each case. In [7], the Potency was 23.7 µM (active). The result in experiment [9], in experiment [10], in experiment [13] and in [18] was inactive.
As for `CCCCCCCCCCCCCCCCCCCl`, the activity change, negative = cytotoxicity in experiment [1] was 0.528% [at 8.47 µM]; in [6], 3.5% [at 5.95 µM]; in [9], -2.21% [at 5.95 µM]; in experiment [17], 0.407% [at 5.95 µM]; in experiment [15], 0.201% [at 5.95 µM]. For the same compound, the activation is -0.694% [at 8.47 µM] in experiment [2]; -5.7% [at 7.08 µM] in [4]; -2.23% [at 8.36 µM] in experiment [7]; -1.98% [at 5.95 µM] in experiment [10]; 0.479% [at 5.95 µM] in [20]; 1.2% [at 6.01 µM] in experiment [18]. For the same compound, the viability change, negative = cytotoxic in experiment [3] is -5.7% [at 8.47 µM]; in experiment [8] it was 1.36% [at 8.36 µM]; in experiment [12], -29.3% [at 6.26 µM]. The ratio activity, negative = inhibition was 3.29% [at 5.95 µM] in experiment [5] and -12.3% [at 6.26 µM] in experiment [13]. The activity change, negative = inhibition was -9.56% [at 5.95 µM] in experiment [19] and 1.88% [at 6.95 µM] in [16].
As to `Cc1ccccc1CCO`, the Potency result in [1], in experiment [2], in experiment [3], in [4], in experiment [5] and in experiment [6] was “inactive” throughout. For the same compound, the Potency entry in experiment [7], in experiment [8], in experiment [17], in experiment [12] and in experiment [15] was “inactive” in each case. In addition, the compound was classed as inactive in [10], in experiment [13], in experiment [19], in [20], in experiment [18] and in experiment [16].
Consider `O=S(=O)(O)c1cc(Cl)c(Cl)cc1Cl`, for which the Potency result in experiment [1], in experiment [2], in [3], in experiment [4], in [5] and in experiment [6] was “inactive” in each case. For the same compound, the Potency result in experiment [8], in [17], in experiment [11], in experiment [12], in experiment [14] and in experiment [15] was “inactive” in each case. Further, the compound was called inactive in [9], in experiment [10], in experiment [13] and in experiment [18].
Consider `CCCc1ccc(OC)cc1`, for which the Potency result in experiment [1], in experiment [2], in [3], in [4], in experiment [5] and in [6] was “inactive” throughout. Also, the Potency entry in [8], in [11], in [14] and in [15] was “inactive” each time. Besides, the compound was classed as inactive in [9], in [10], in experiment [13] and in [18].

These data come from PubChem BioAssay (Tox21).
